Screen size: about 1,100 compounds; about 390 (35%) were called active. About 30% were inconclusive and are not listed. Calls follow the shape of the dose curve; as a rule, active = well fitted inhibition curve with a large enough effect; inconclusive = small, poorly fitted or top-dose-only effect; inactive = flat fitted curve, though single readings scatter. The list shows a part of the results.
Molecular target: Luciferin 4-monooxygenase (Photinus pyralis) (UniProt P08659)
Assay: qHTS of Nrf2 Activators: Hit Validation in Secondary FLuc Assay; also: nearly all actives have a fitted effect of over 65% in size
Details: firefly luciferase inhibition counter-screen, luminescence; series mostly up to 57.5 µM
Outline: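 Purified firefly luciferase is tested for inhibition by compounds in the presence of its substrates, ATP and D-luciferin, each at Km. Inhibition marks likely false positives arising from reporter-enzyme stabilization.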
Potency is read from the fitted curve at half-maximal effect.

| SMILES | Potency |
| --- | --- |
| Cc1ccc(C)c(NC(=S)c2nc3ccccc3s2)c1 | 10.7 µM (active) |
| Cc1sc2ncnc(Sc3nnnn3-c3ccccc3)c2c1C | inactive |
| O=c1cc(/C=C/c2ccccc2)oc2ccccc12 | 2.13 µM (active) |
| Nc1c(C(=O)c2ccc(Br)s2)oc2ccccc12 | 2.69 µM (active) |
| c1coc(-c2cnc3ccccc3n2)c1 | 2.69 µM (active) |
| O=C(/C=C/c1ccccc1Cl)Nc1nc(-c2cccs2)ns1 | 1.69 µM (active) |
| c1ccc(Cc2c(-c3ccco3)nc3c4ccccc4ccn23)cc1 | 0.601 µM (active) |
| Oc1ccc(CNc2ccccc2O)cc1 | 12 µM (active) |
| Cc1ccc2cccnc2c1NC(=S)NC(=O)c1ccccc1 | 15.1 µM (active) |
| COC(=O)c1ccc2nc(-c3ccco3)c(Cc3ccccc3)n2c1 | 3.38 µM (active) |
| COc1ccccc1C(=O)O/N=C(\N)c1ccc(Cl)cc1 | 3.38 µM (active) |
| COc1ccc(C2NC(=S)NC3=C2CCCC3=C2SCCS2)cc1 (stereo not drawn) | inactive |
| O=C(NNC(=O)c1nc(Cl)ccc1Cl)c1ccc(F)cc1 | inactive |
| COn1c(-c2ccccc2)nc2c1CCc1c-2no[n+]1[O-] | inactive |
| Cc1ccc2cc3c(NC(=O)c4ccco4)nn(C)c3nc2c1 | 12 µM (active) |
| CCn1c(NC(=O)c2ccccc2)nc2ccccc21 | 9.53 µM (active) |
| O=C(CC(=O)Nc1ccccc1[N+](=O)[O-])Nc1ccccc1[N+](=O)[O-] | inactive |
| O=C(Nc1ccccc1C(=O)N/N=C/c1ccco1)c1ccc(F)cc1 | 4.78 µM (active) |
| CCCc1cc(C(N)=O)c(NC(=O)c2ccco2)s1 | 3.01 µM (active) |
| Cc1ccc(S(=O)(=O)c2nc(S(C)(=O)=O)sc2N2CCC3(CC2)OCCO3)cc1 | inactive |
| Cc1ccc(O)c(NC(=O)c2cc([N+](=O)[O-])ccc2Cl)c1 | inactive |
| CC(/C=C/c1ccco1)=N\NC(=O)CNc1ccc2ccccc2c1 | 15.1 µM (active) |
| O=C(CSc1nnc(-c2ccco2)c(-c2ccco2)n1)c1ccccc1 | 2.69 µM (active) |

| SMILES | Potency |
| --- | --- |
| Nc1ccc(S(=O)(=O)Nc2nccc(/C=C/c3cccc(Br)c3)n2)cc1 | inactive |
| Cc1ccc(C)c(NC(=O)COC(=O)c2cc(=O)c3ccccc3o2)c1 | inactive |
| Fc1ccc2nc(Nc3nc4c(F)cc(F)cc4s3)sc2c1 | 6.75 µM (active) |
| O=C(Nc1cc(-c2nc3cc(Cl)ccc3o2)ccc1Cl)c1ccco1 | 6.01 µM (active) |
| COC(=O)c1ccccc1NC(=O)c1cc(-c2ccco2)on1 | inactive |
| O=C(c1ccco1)c1cn(CC(=O)N2CCCc3ccccc32)c2ccccc12 | inactive |
| CNc1ccc(Br)cc(C(=O)/C=C/c2ccc(Cl)cc2Cl)c1=O | 4.78 µM (active) |
| O=C(Nc1nnc(-c2cccs2)s1)c1cccc(F)c1 | 2.39 µM (active) |
| Cc1cc(=O)oc2c(C(=O)/C=C/c3ccccc3)c(O)ccc12 | inactive |
| O=[N+]([O-])c1cccc(C=NN=Cc2ccccc2O)c1 | 0.601 µM (active) |
| NC(=O)c1ccsc1NC(=O)COC(=O)[C@@H]1CCCN1C(=O)c1cccs1 | inactive |
| Cc1ccc(NC(=O)/C=C/c2ccc([N+](=O)[O-])s2)cc1 | inactive |
| CC(C)(C)OC(=O)NCCC(=O)N/N=C/c1cccc2cccnc12 | inactive |
| Cc1nnc2n1N=CC=C(c1ccccc1)S2 | inactive |
| O=C(/C=C\c1ccc2c(c1)OCO2)CC1(O)C(=O)Nc2ccccc21 (stereo not drawn) | 9.53 µM (active) |
| O=c1oc2ccccc2cc1-c1csc(Nc2ccc(O)cc2)n1 | 1.35 µM (active) |
| COc1ccc(NC(=O)c2cc(-c3cccs3)on2)c(OC)c1 | inactive |
| O=c1oc(CCCO)cc2ccc(C#Cc3ccsc3)cc12 | 2.39 µM (active) |
| CCn1ncc(Br)c1C(=O)Nc1cc([N+](=O)[O-])ccc1C | inactive |
| COc1ccccc1C=Cc1ccnc2ccccc12 | 5.36 µM (active) |
| N=c1oc2ccccc2cc1-c1nc(-c2ccccc2)cs1 | 2.69 µM (active) |
| Cc1ccc(Cl)c2sc(NC(=O)C3CC3)nc12 | inactive |
| CCOC(=O)c1ccsc1NC(=O)CCS(=O)(=O)c1ccccc1 | inactive |

| SMILES | Potency |
| --- | --- |
| Cc1ccc(S(=O)(=O)c2nc(S(C)(=O)=O)sc2N2CCC(O)CC2)cc1 | inactive |
| C=C1C2=C(C(=O)N1OC)[C@@H](O)[C@@](C)(O)[C@@H](CCCCC)O2 | inactive |
| COc1ccc(Cl)cc1NC(=O)c1ccco1 | inactive |
| O=[N+]([O-])c1ccccc1C=NNc1ccccc1 | 2.69 µM (active) |
| COc1cc(/C=N/Nc2ccccn2)cc(OC)c1O | 2.13 µM (active) |
| Brc1ccc2nc(-c3ccco3)c(Cc3ccsc3)n2c1 | 5.36 µM (active) |
| O=C(Nc1c(Br)cc2c(c1Br)Cc1ccccc1-2)C(F)(F)F | inactive |
| COc1ccc(Cl)cc1C(=O)NC(=S)Nc1nc(C)cc(C)n1 | inactive |
| CC1(C)C(=O)OC(/C=C/c2cccc([N+](=O)[O-])c2)C(C)(C)C1=O (stereo not drawn) | inactive |
| O=C(COC(=O)/C=C/c1ccco1)NCc1ccccc1Cl | inactive |
| Brc1ccc(C2=CC(c3ccco3)n3nnnc3N2)cc1 (stereo not drawn) | inactive |
| COc1ccc2[nH]c3c(NCc4ccco4)ncnc3c2c1 | 4.78 µM (active) |
| O=[N+]([O-])c1cccc2ccc(/C=C/c3ccc(F)cc3)nc12 | 2.39 µM (active) |
| Cc1csc2nc(NC(=O)c3ccccc3)sc(=O)c12 | 2.39 µM (active) |
| Clc1cc(Cl)cc(Nc2ncnc(-n3cccc3)n2)c1 | inactive |
| C=CCc1cccc(C=Nc2cc(Br)ccc2O)c1O | inactive |
| Cc1ccc(/C=C/C(=O)OCC(=O)Nc2cccnc2Cl)o1 | inactive |
| O=C(CCCc1ccccc1)Nc1cccc([N+](=O)[O-])c1 | 7.57 µM (active) |
| c1ccc(-c2cnc(-c3ccccc3)nn2)cc1 | 0.301 µM (active) |
| C[C@H]1CCC[C@]2(C)C[C@H]3OC(=O)C(CN4CCCCCC4)[C@H]3C=C12 (stereo partly drawn) | inactive |
| COc1ccccc1Cc1c(-c2ccco2)nc2ccc(Cl)cn12 | 2.39 µM (active) |
| O=C1C(=Cc2ccco2)CCCC1=Cc1ccco1 | 2.69 µM (active) |

Reference: PubChem BioAssay AID651597 (National Center for Advancing Translational Sciences (NCATS), 2012)
